Laboratory results: ChEMBL document CHEMBL3433997, “St. Jude Leishmania screening dataset” (2016)

Tests used:
Type in all cases: functional
[1] = target: Solute carrier family 2, facilitated glucose transporter member 1 (Homo sapiens) (UniProt P11166); experiment: ST_JUDE_LEISH: Cytotoxicity at 2uM final concentration against transgenic Leishmania Mexicana promastigotes LmGLUT1 that are glucose transport deficient and complemented with the human glucose transporter GLUT1. Activity is measured by DNA content using SYBR green in vitro
Sequence of Solute carrier family 2, facilitated glucose transporter member 1 (Homo sapiens) (P11166 whole entry): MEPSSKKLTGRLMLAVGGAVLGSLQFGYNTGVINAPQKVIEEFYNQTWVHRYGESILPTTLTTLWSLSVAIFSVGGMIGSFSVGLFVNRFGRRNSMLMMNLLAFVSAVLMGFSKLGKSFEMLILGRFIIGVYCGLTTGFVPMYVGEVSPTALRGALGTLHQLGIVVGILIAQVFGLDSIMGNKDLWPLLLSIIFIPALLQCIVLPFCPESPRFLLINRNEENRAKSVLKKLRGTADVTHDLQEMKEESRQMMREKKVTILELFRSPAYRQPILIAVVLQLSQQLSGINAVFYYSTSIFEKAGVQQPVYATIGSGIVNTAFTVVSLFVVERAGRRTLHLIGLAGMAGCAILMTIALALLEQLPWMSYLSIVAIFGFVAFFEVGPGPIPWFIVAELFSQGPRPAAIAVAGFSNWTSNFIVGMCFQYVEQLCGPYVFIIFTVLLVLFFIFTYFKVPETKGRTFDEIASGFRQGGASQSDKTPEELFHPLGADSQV

[2] = target: Hexose transporter 1 (Plasmodium falciparum) (UniProt O97467); experiment: ST_JUDE_LEISH: Cytotoxicity at 2uM final concentration against transgenic Leishmania Mexicana promastigotes LmPfHT that are glucose transport deficient and complemented with the Plasmodium falciparum hexose transporter. Activity is measured by DNA content using SYBR green in vitro
[3] = target: Glucose transporter (Leishmania mexicana) (UniProt O61059); experiment: ST_JUDE_LEISH: Cytotoxicity at 2uM final concentration against transgenic Leishmania Mexicana promastigotes LmGT2 that are glucose transport deficient and complemented with the L. Mexicana glucose transporter 2. Activity is measured by DNA content using SYBR green in vitro

Structure (SMILES)	inhibition [1] [%]	inhibition [2] [%]	inhibition [3] [%]
CN1C(=CC(=O)NC(=O)c2ccccc2)C(C)(C)c2ccccc21	0.52	0.41	0.4
COc1ccc(Nc2nccc(N3CCC(NS(=O)(=O)c4ccc(NC(C)=O)cc4)C3)n2)cc1 (stereo not given)	2.99	2.85	3.38
CC(C)(C)CNc1noc(-c2sccc2Br)n1	-0.27	-0.43	-0.7
C=C1C(C(=O)OCC)=CN(CC)c2cc(O[C@H]3CCN(C(=O)OC(C)(C)C)C3)ccc21	2.71	2.53	-2.32
Cc1cc(-c2c[nH]c3ncc(-c4cccc5ncccc45)cc23)ccc1C(=O)O	0.89	0.55	0.66
O=C(NC1CCN(Cc2cccc(C(F)(F)F)c2)CC1)c1ccc(-c2cccc(C(F)(F)F)c2)s1	6.34	3.03	6.14
CCOc1ccc(Br)cc1/C=C/C(=O)Nc1ccc2c(c1)CN(C)CCC2	4.12	5.18	4.34
O=c1cc(NCCCNCc2ccc(Cl)c(Cl)c2)[nH]c2ccc(Cl)cc12	0.59	0.59	-9.23
CCCOc1ccc(-c2nonc2NC(=O)c2cccc(OC)c2)cc1OCCC	8.68	10.9	10.5
Cc1ccccc1C1CCN(C2CCC(NC(=O)/C=C/c3ccc(F)c(F)c3)CC2)CC1 (stereo not given)	-1.77	-1.74	-1.27
COc1ccc(-c2ccc(CNCc3ccccc3)cc2)cc1S(=O)(=O)NCCN1CCCC1	4.97	1.92	-1.36
CN(C)CCOc1cc(NC(=O)Nc2ccc3c(c2)CCCC3=O)ccc1I	5.03	7.25	4.5
COc1ccc(Oc2cnc(N)nc2N)c(C(C)C)c1	4.31	5.88	2.01
COc1ccc2nccc([C@@H](O)CN3CCC(NC(=O)[C@@H]4Cc5ccccc5CN4C(=O)OC(C)(C)C)CC3)c2c1	8.19	6.18	3.12
Cc1ccc2[nH]cc(/C=C/C(=O)NC3CCC(CCN4CCc5ccc(C#N)cc5CC4)CC3)c2c1 (stereo not given)	0.83	4.1	-2.82
N#CCCN1CCN(Cc2ccc(-c3ccc(-c4nc5cc(F)ccc5[nH]4)s3)cc2)CC1	5.49	0.84	4.14
O=C(NCCCCN1CCCC2c3cccc(O)c3CCC21)c1ccc(-c2ccccc2)cc1 (stereo not given)	0.9	-0.26	-0.23
CCCNCc1c(O)ccc2c(CNCCC)c(O)ccc12	0.17	-0.89	0.49
CCOC(=O)NCC(=O)Nc1cccc(-c2cccc(-c3nc4cccc(C)c4[nH]3)c2)c1	1.11	1.64	1.12
CN(C)c1cccc2c(S(=O)(=O)Nc3cccc(CCN4CCC(N5CCCCC5)CC4)c3)cccc12	0.3	-3.51	-0.34
COc1cc(NC(=O)c2ccc3oc4ccccc4c3c2)ccc1OCCN1CCCCC1	-0.45	1.28	0.62
COc1cc2nc(NCCCO)nc(Nc3ccc(Oc4ccccc4)cc3)c2cc1OC	6.51	6.09	4.69
COc1ccc2ccccc2c1CCCCN1CCN(CC(c2ccc(F)cc2)N2CCN(C3CCCC3)CC2)CC1 (stereo not given)	2.16	4.07	1.41
N#Cc1ccc(-c2ccc(C(=O)Nc3ccc4c(c3)CCN(C3CCC3)CC4)nc2)cc1	3.57	3.06	2.04
CCc1cn2c3c(cc(C(=O)N[C@@H](Cc4ccccc4)[C@H](O)CNCC(C)C)cc13)N(C)S(=O)(=O)CC2	3.97	4.71	3.3
